Experimental data published in the supplement of paper PMC10981050.
Several values for one entry are separate records, joined by “and”; a condition that tells them apart may be missing. Equal values may be shown once. Where a name gives a salt, the structure may show the parent alone.

Each molecule was assayed on K562 (assay: cell viability relative to vehicle control; higher = less cytotoxic). Details: 10 µM; SRSF2 genotype: SRSF2 P95H/wt.
Procedure, shortened: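 CRISPR-edited SRSF2 P95 mutant and isogenic wild-type clones of four leukaemia lines were screened against Selleck bioactive, kinase and epigenetic probe libraries, with identity-inconsistent compounds removed. Compounds were acoustically dispensed into 384-well plates at a single 10 µM dose, with 2000 cells in 50 µL medium per well. After 48 h, supernatant was removed and CellTiter-Glo luminescence was read. Viability was expressed as percent of the on-plate DMSO vehicle control, analysed in Genedata Screener.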

SMILES | cell viability
C[Si](C)(C)CCOCn1ccc2c(-c3cn[nH]c3)ncnc21 | 98.4% and 99.6%
C[C@@H]1CC[C@H]2C(C)(C)[C@H]3C[C@@]12CC[C@@]3(C)O [Cedrol] | 106% and 97.2%
C[C@H]1c2cccc(O)c2C(O)=C2C(=O)[C@]3(O)C(O)=C(C(N)=O)C(=O)[C@@H](N(C)C)[C@@H]3[C@@H](O)[C@@H]21 [Doxycycline] | 82.7% and 74.8%
CNC[C@H](O)[C@@H](O)[C@H](O)[C@H](O)CO [Meglumine] | 108% and 107%
CC1=NN(c2ccccc2)C(=O)C1 [Edaravone (MCI-186)] | 107% and 105%
CN1CCN2c3ncccc3Cc3ccccc3C2C1 (configuration not stated) [Mirtazapine (Remeron, Avanza)] | 101% and 92.3%
CC(O)C(O)c1cnc2nc(N)[nH]c(=O)c2n1 (configuration not stated) [6-Biopterin] | 98.5% and 106%

Same assay, conditions: 10 µM; SRSF2 genotype: SRSF2 wt/wt

SMILES | cell viability [%]
NC(=O)c1cccc2cn(-c3ccc(C4CCCNC4)cc3)nc12 (configuration not stated) [MK-4827(Niraparib)] | 86.9
CCOC(=O)C1=C(COCCN)NC(C)=C(C(=O)OC)C1c1ccccc1Cl (configuration not stated) [Amlodipine besylate (Norvasc)] | 84.3
Cc1ccccc1C(OCCN(C)C)c1ccccc1 (configuration not stated) [Orphenadrine citrate (Norflex)] | 91.3
Cc1ccc(C(C)C)cc1O [Carvacrol] | 98.7
CN1CCN(c2ccc(C(=O)Nc3n[nH]c4ccc(Cc5cc(F)cc(F)c5)cc34)c(NC3CCOCC3)c2)CC1 [Entrectinib (RXDX-101)] | 0.41
Nc1nc(N)nc(-c2cc(Cl)ccc2Cl)n1 [Irsogladine] | 97.1
O=C(Nc1ncc([N+](=O)[O-])s1)c1ccccc1O [Tizoxanide] | 88.8
CO[C@H]1C[C@@H]2CC[C@@H](C)[C@@](O)(O2)C(=O)C(=O)N2CCCC[C@H]2C(=O)O[C@H]([C@H](C)C[C@@H]2CC[C@H](n3cnnn3)[C@H](OC)C2)CC(=O)[C@H](C)/C=C(\C)[C@@H](O)[C@@H](OC)C(=O)[C@H](C)C[C@H](C)/C=C/C=C/C=C/1C [Zotarolimus (ABT-578)] | 66.1
O=C(c1ccc(OCCCc2c[nH]cn2)cc1)C1CC1 [Ciproxifan Maleate] | 87.7
Cc1ccc2nc(CN(CCN(Cc3nc4ccc(C)cc4[nH]3)Cc3nc4ccc(C)cc4[nH]3)Cc3nc4ccc(C)cc4[nH]3)[nH]c2c1 | 1.19
Nc1c(Br)cc(Br)cc1CN[C@H]1CC[C@H](O)CC1 [Ambroxol] | 98.9
O=c1cc(-c2ccc(O)c(O)c2)oc2cc(O)c([C@@H]3O[C@H](CO)[C@@H](O)[C@H](O)[C@H]3O)c(O)c12 [Homoorientin] | 84.1
CC(C)(O)CC(=O)NCCn1ccc2ncnc(Nc3ccc(Oc4cccc(C(F)(F)F)c4)c(Cl)c3)c21 | 72.6
C=CC(=O)Nc1cccc(Nc2nc(Nc3ccc(OCCOC)cc3)ncc2F)c1 | 73.4
Cc1ncc(COP(=O)(O)O)c(C=O)c1O [Pyridoxal phosphate] | 105
NC(=O)c1cnccn1 [Pyrazinamide (Pyrazinoic acid amide)] | 110
O=C(O)c1ccc(O)c(O)c1 [Protocatechuic acid] | 93.3
O=C(NC(NC(=S)Nc1ccc(F)c([N+](=O)[O-])c1)C(Cl)(Cl)Cl)C(c1ccccc1)c1ccccc1 (configuration not stated) | 17.6
O=C1CCN(c2ccccc2)N1 [Phenidone] | 103
C[C@@H]1CC[C@@]2(OC1)O[C@H]1C[C@H]3[C@@H]4CC=C5C[C@@H](O[C@@H]6O[C@H](CO)[C@@H](O)[C@H](O)[C@H]6O)CC[C@]5(C)[C@H]4CC[C@]3(C)[C@H]1[C@@H]2C [Trillin] | 94

SMILES | cell viability [%]
COc1ccc(C[C@@H]2c3cc(Oc4cc(C[C@@H]5c6cc(O)c(OC)cc6CCN5C)ccc4O)c(OC)cc3CCN2C)cc1 [Isoliensinine] | 61.2
CCCCCCCCOc1ccccc1C(=O)Nc1ccc(C(=O)OCC[N+](C)(CC)CC)cc1 [Otilonium Bromide] | 92.3
COC(=O)c1cc(O)c(O)c(O)c1 [Methyl gallate] | 96.7
O=C(O)Cc1cccc2ccccc12 [Potassium 1-Naphthaleneacetate] | 97
O=c1[nH]c(=O)n([C@H]2C[C@H](O)[C@@H](CO)O2)cc1C(F)(F)F [Trifluridine (Viroptic)] | 85.7
C[C@@H](Oc1cc(-n2cnc3ccc(CN4CCN(C)CC4)cc32)sc1C(N)=O)c1ccccc1C(F)(F)F | 34.1
COc1cccc(OC)c1C(=O)OCc1cc(O)ccc1O[C@@H]1O[C@H](CO)[C@@H](O)[C@H](O)[C@H]1O [Curculigoside] | 106
OC[C@@H](O)[C@@H](O)[C@H](O)[C@@H](O)CO [Sorbitol (Glucitol)] | 102
CC(=O)CCC=C(C)CCC=C(C)CCC=C(C)CCC=C(C)C [Teprenone] | 92.9
C[C@]12CC[C@@H]3c4ccc(O)cc4CC[C@H]3[C@@H]1CC[C@@H]2O [Estradiol] | 93.8
CCCNC(C)C(=O)Nc1c(C)csc1C(=O)OC (configuration not stated) [Articaine HCl] | 114
O=C1N=C(N2CCOCC2)CN1c1ccc(Cl)cc1 | 94.4
COc1cc(N2CCC(N3CCN(C)CC3)CC2)ccc1Nc1ncnc(Nc2ccccc2S(=O)(=O)C(C)C)n1 | 80.8
C[Si](C)(C)CCOCn1ccc2c(-c3cn[nH]c3)ncnc21 | 109
C[C@@H]1CC[C@H]2C(C)(C)[C@H]3C[C@@]12CC[C@@]3(C)O [Cedrol] | 96.6
C[C@H]1c2cccc(O)c2C(O)=C2C(=O)[C@]3(O)C(O)=C(C(N)=O)C(=O)[C@@H](N(C)C)[C@@H]3[C@@H](O)[C@@H]21 [Doxycycline] | 79.9
CNC[C@H](O)[C@@H](O)[C@H](O)[C@H](O)CO [Meglumine] | 107
CC1=NN(c2ccccc2)C(=O)C1 [Edaravone (MCI-186)] | 107
CN1CCN2c3ncccc3Cc3ccccc3C2C1 (configuration not stated) [Mirtazapine (Remeron, Avanza)] | 88.7
CC(O)C(O)c1cnc2nc(N)[nH]c(=O)c2n1 (configuration not stated) [6-Biopterin] | 108
